# Data from ChEMBL document CHEMBL3433997, “St. Jude Leishmania screening dataset” (2016).
# Several values for one entry are separate records, joined by “and”; a condition that tells them apart may be missing. Identical values can stand only once.
# Target: Solute carrier family 2, facilitated glucose transporter member 1 (Homo sapiens) (UniProt P11166)
# Assay: ST_JUDE_LEISH: Cytotoxicity at 2uM final concentration against transgenic Leishmania Mexicana promastigotes LmGLUT1 that are glucose transport deficient and complemented with the human glucose transporter GLUT1. Activity is measured by DNA content using SYBR green in vitro
# Type: functional
# Sequence of Solute carrier family 2, facilitated glucose transporter member 1 (Homo sapiens) (P11166 whole entry): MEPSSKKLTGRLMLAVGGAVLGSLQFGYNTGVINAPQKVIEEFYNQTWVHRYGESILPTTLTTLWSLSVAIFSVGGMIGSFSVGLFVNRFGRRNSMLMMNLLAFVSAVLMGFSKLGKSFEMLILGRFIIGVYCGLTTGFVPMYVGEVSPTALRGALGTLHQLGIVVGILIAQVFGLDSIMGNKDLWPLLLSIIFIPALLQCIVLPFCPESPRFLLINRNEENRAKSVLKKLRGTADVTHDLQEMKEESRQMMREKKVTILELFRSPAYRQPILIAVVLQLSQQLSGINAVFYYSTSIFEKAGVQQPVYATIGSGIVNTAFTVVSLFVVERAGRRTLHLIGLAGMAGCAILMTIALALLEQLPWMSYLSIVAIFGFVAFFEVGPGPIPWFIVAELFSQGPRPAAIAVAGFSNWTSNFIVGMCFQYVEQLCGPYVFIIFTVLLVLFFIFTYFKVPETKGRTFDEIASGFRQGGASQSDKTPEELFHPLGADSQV
row,SMILES,inhibition
1,O=C(Nc1ccccc1C(F)(F)F)NC1CCC(CN2CCC(c3c[nH]c4ccccc34)CC2)CC1 (centres undefined),7.14% and 3.61%
2,CCCCCc1cc(O)c2c(c1)OC(C)(C)CC2C1=CCN(Cc2cnc3ccccc3c2)CC1 (centres undefined),1.53%
3,CO[C@@H]1C[C@@H](C(=O)Nc2ccccc2)N(c2ccc(C#N)c3ccccc23)C1,4.31%
4,CCCCn1c(C)c(C(=O)OCC)c2cc(OC(C)=O)c(Br)cc21,1.92%
5,CN(C)CCC(=O)c1ccccc1,3.21%
6,CNC(=O)c1ccc2[nH]cc(C3CCN(CC4CCC(NC(=O)/C=C/c5ccccc5Cl)CC4)CC3)c2c1 (centres undefined),10.8%
7,C=C[C@H]1CN2CC[C@H]1C[C@H]2[C@H](O)c1ccnc2ccccc12,0.68%
8,Cc1cc2ccc(CNCCc3ccccc3Br)cc2nc1N,3.28%
9,Cc1ccccc1CNCC(O)c1cccc(C(F)(F)F)c1 (centres undefined),1.72%
10,COc1cccc(CN2CCC(CCOC(c3ccccc3)c3ccccc3)CC2)c1O,2.87%
11,COc1ccc(N(c2nc(-c3cc(Cl)ccc3Cl)cs2)C2CCNCC2)cc1,0.66%
12,CC[C@H]1CN2CCc3cc(OC)c(OC)cc3[C@@H]2C[C@@H]1C[C@H]1NCCc2c1cc(OC)c(O)c2Cl,94.8%
13,CC(Cc1ccc(NC(=O)[C@H](C)NCCc2cccc(Cl)c2)cc1)NCCc1cccc(Cl)c1 (some centres undefined),2.86%
14,COC(=O)c1ccc(CC(C)NCC(O)c2cccc(C(F)(F)F)c2)cc1F (centres undefined),2.16%
15,CS(=O)(=O)Nc1ccc2[nH]cc(C3CCN(CC4CCC(NC(=O)/C=C/c5ccccc5Cl)CC4)CC3)c2c1 (centres undefined),-1.96%
16,COc1ccc(C=CC(=O)N2CCC(CN3CCC(c4c[nH]c5ccccc45)CC3)CC2)cc1OC,1.11%
17,Cc1[nH]c2cc(F)ccc2c1C1=CCN(CCCCC2(C)C(=O)Nc3ccccc32)CC1 (centres undefined),2.11%
18,O=C(/C=C/c1ccc(Cl)c(Cl)c1)N1CCC(CN2C3CCC2CC(c2c[nH]c4ccccc24)C3)CC1 (centres undefined),2.43%
19,CC[C@H]1CN2CC[C@@H]1C[C@H]2[C@H](O)c1cc[n+]([O-])c2ccc(OC)cc12,-2.84%
20,CCCCCC(C)C(C)c1cc(O)c2c3c(c(=O)oc2c1)CN(Cc1ccccc1)CC3 (centres undefined),2.03%

row,SMILES,inhibition
1,CN1CC=C(c2c[nH]c3ccc(C(=O)c4nccs4)cc23)CC1,-1.82%
2,C/C=C1/CN2CC[C@H]1C[C@H]2[C@H](O)c1ccnc2ccc(O)cc12,-0.31%
3,CC(Cc1ccc(OCCCCOc2ccccc2)cc1)NCCCN1CCOCC1 (centres undefined),-1.24%
4,CC[C@H]1CN2CCc3cc(OC)c(OC)cc3[C@@H]2C[C@@H]1C[C@H]1NCCc2c1cc(OC)c(O)c2I,93.9%
5,Cc1cccc(N2CCN(Cc3cc(Cl)ccc3O)CC2)c1C,0.93%
6,Cc1[nH]c2ccccc2c1C1=CCN(CCCCCNC(=O)/C=C/c2ccc(Cl)c(Cl)c2)CC1,5.3%
7,CC(Cc1ccc(-c2nc3ccccc3[nH]2)cc1)NCC(O)c1cccc(C(F)(F)F)c1 (centres undefined),1.35%
8,C=Cc1cc(OC)c2c(c1)c(=O)oc1c2cc(OC)c2c(O)ccc([C@H]3O[C@H]([C@H](C)O)[C@H](O)[C@H]3O)c21,12.1%
9,COCC(=O)N(Cc1ccccc1-c1ccc(CNCCc2ccccc2)cc1)C1CCN(Cc2ccccc2)CC1,0.08%
10,CCOC(=O)c1ccc(CC(C)NCC(O)c2cccc(C(F)(F)F)c2)cc1 (centres undefined),-2.26%
11,CN(c1cc(NC(=O)c2cccs2)ccn1)C1CCN(Cc2cccc(F)c2)CC1,3.38%
12,Cc1ccc(C)c(N2CCN(Cc3ccccc3O)CC2)c1,0.11%
13,Cc1[nH]c2ccccc2c1C1CCN(CC2CCC(NC(=O)/C=C/c3ccc(Cl)c(Cl)c3)CC2)CC1 (centres undefined),6.8%
14,CC[C@H]1CN2CC[C@H]1C[C@H]2[C@H](O)c1cc(N2CCCC(CO)C2)nc2ccc(OC)cc12 (some centres undefined),2.62%
15,CC(C)CNCc1ccc(-c2ccc(CN(C(=O)Nc3ccccc3)C3CCN(Cc4ccccc4)CC3)cc2)cc1,3.1%
16,CN1CC=C(C=Cc2c[nH]c3ccccc23)CC1,0.96%
17,Cn1cc(CN2CCC(CCOC(c3ccccc3)c3ccccc3)CC2)cn1,12.3%
18,COc1ccc(CC(C)NCC(O)c2cccc(C(F)(F)F)c2)cc1F (centres undefined),1.15%
19,CCCCCCC(C)(C)c1cc(O)c2c(c1)OC(C)(C)c1ccncc1-2,1.05%
